Assay outcomes: PubChem, National Center for Advancing Translational Sciences (NCATS)
FLuc modulator – firefly luciferase modulation, counter-screen for miR-21 project. P08659. purified FLuc, Km substrates, luminescence inhibition. Potency, µM (doses to about 57.5 µM), inactives show at the highest dose activity change, negative = inhibition, actives largely listed as inhibitors. hit rate 6.9% among 360,000. AID 588342;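 note: plate controls were vehicle for no effect and reference inhibitor for full effect; nearly all actives have a fitted effect of over 55% in size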
Target sequence (P08659 whole entry, looked up): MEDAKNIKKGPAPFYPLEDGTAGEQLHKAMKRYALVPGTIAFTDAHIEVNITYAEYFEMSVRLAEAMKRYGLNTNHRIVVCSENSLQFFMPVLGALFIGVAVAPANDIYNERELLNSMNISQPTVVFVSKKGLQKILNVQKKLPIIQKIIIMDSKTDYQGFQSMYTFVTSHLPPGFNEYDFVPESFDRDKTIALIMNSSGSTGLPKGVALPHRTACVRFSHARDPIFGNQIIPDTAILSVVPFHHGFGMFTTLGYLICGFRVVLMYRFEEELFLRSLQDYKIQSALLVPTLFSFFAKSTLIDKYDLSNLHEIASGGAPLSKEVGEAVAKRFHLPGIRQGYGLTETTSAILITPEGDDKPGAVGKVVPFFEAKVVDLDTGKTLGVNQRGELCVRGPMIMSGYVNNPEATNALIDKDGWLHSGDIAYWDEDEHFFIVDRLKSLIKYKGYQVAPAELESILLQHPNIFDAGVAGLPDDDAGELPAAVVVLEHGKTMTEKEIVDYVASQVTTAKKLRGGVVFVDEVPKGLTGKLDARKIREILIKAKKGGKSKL
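Biochemical qHTS of compounds, final roughly 60 µM downward over six points, against 10 nM purified firefly luciferase using Km concentrations of substrates (10 uM D-luciferin, 10 uM ATP) in Tris acetate pH 7.5 buffer; luminescence output.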
ELG1 repair inh – ELG1-dependent DNA repair inhibition; HEK293T ELG1-luciferase reporter, luminescence, 16 h; DNA damage induced by 5-fluorouridine; Potency, µM (series often up to 46.1 µM), for the others: top-dose activity change, negative = inhibition, most hits filed as inhibitors; hit rate 2.3% among 330,000; note: % is set by controls: 0 for no effect and ±100 for the full control effect; nearly all actives have a fitted effect of over 55% in size
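In this reporter screen, reduction of luminescence relative to DMSO vehicle indicated activity. Compounds and 5-fluorouridine were added together to 2,000 cells per well, incubated for 16 hr at 37 °C, then developed with ONE-Glo.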
NPC1 promoter act – NPC1 promoter activation; Huh7 NPC1 promoter luciferase reporter, 24 h; Potency, µM (titrated, usually from 9.22 µM), inactives show top-dose activation, hits mostly activators; hit rate 2.4% among 320,000; AID 485313; note: % of control where 0% means no effect; nearly all actives have a fitted effect of over 60% in size
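Luminescence read-out of NPC1 promoter-driven luciferase in stably transfected Huh7 cells; compounds delivered in DMSO and left 24 h at 37C, 5% CO2, qHTS titration format.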
Rab9 prom act – activators of Rab9 promoter; Huh7 Rab9 promoter-luciferase reporter, luminescence, 24 h; Potency, µM (titrated, usually from 9.22 µM), inactives show at the highest dose activation, negative = inhibition, hits mostly activators; hit rate 2.8% among 320,000; AID 485297; note: % of control where 0% means no effect; nearly all actives have a fitted effect of over 60% in size
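Luminescence read-out: Huh7 cells stably expressing Rab9-luciferase, treated 24 h with compound at 37 °C, then lysed with luciferase reagent for 10 min at ambient before reading.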
ELG1 genotoxic – genotoxicity induction in ELG1-luciferase HEK293T cells | HEK293T ELG1-luciferase reporter, luminescence, 16 h | Potency, µM (titrated, usually from 46 µM), for inactives: at the highest dose activity change, positive = activation, hits mostly activators | hit rate 1.3% among 330,000; note: % of control where 0% means no effect; nearly all actives have a fitted effect of over 60% in size
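HEK293T cells expressing luciferase-tagged ELG1 were exposed to compound or DMSO vehicle for 16 hr at 37 °C and 5% CO2. Luciferase activity was then measured with ONE-Glo after 30 min at room temperature.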
SMN2 splice up – SMN2 splice variant enhancement; HEK293 SMN2-luciferase splicing reporter, luminescence, 30-36 h; Potency, µM (doses to about 46.1 µM), for the others: at the top dose activity change, positive = activation, hits mostly activators; hit rate 2.8% among 210,000; AID 1458; note: % of control where 0% means no effect; nearly all actives have a fitted effect of over 55% in size
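HEK293 cells carry an SMN2 minigene-luciferase reporter in which exon 7 inclusion puts luciferase in frame. Cells were seeded at 2000 cells/well, attached for 10-12 hours, then exposed to compounds for 30-36 hours at 37C before ONE-Glo luminescence.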
Active calls of the source: *; ? = inconclusive; . = no result given; [ ] = remark or other dose. A selection: hits, their analogues and other compounds. The true share with any hit is near 9.2%. Calls come from the whole dose curve; as a rule, active = well fitted curve in the direction sought with a large enough effect; inconclusive = small, poorly fitted or top-dose-only effect, or another doubt; inactive = no such curve, though single readings can be large; an effect the other way counts as inactive or inconclusive. Potency is the fitted concentration of half-maximal effect.

SMILES	FLuc modulator	ELG1 repair inh	NPC1 promoter act	Rab9 prom act	ELG1 genotoxic	SMN2 splice up
Cc1nc(N2CCCC2)ncc1C(=O)N1CCN(c2ccc(Cl)cc2)CC1	5.6%	.	.	.	.	.
CCc1cccc(NC(=O)Cn2c(=O)n3nc(-c4cccc(F)c4)nc3c3ccccc32)c1	-0.2%	.	.	.	.	.
C/C(=N/OC(=O)c1ccc(F)cc1)c1ccc(C)cc1	0.675µM*	?	0.6%	-8.5%	1.1%	-6.2%
COc1cccc(CNC(=O)COC(=O)c2ccc(Cl)s2)c1	.	28.3%	.	.	1.5%	.
NCC(O)COc1cccc2ccccc12 (stereo not given)	.	.	.	.	.	-7.9%
CN(C1CCCCC1)S(=O)(=O)c1ccc2c(c1)c(=O)c(C(=O)NCc1ccc(Cl)cc1)cn2C	-0.7%	.	.	.	.	-2.5%
O=C(Nc1ccc(S(=O)(=O)NC2CCCCC2)cc1)c1ccco1	0.9%	?	-5.5%	1.6%	0.1%	-24.3%
Cc1cc(NC(=O)Nc2csc3c2CCCC3)ccc1Br	?	.	.	.	.	-1.0%
Cc1cc(C(=O)CSc2nc3ccccc3[nH]2)c(C)n1CC1CCCO1 (stereo not given)	0.536µM*	?	?	?	-10.4%	-53.4%
Fc1ccc(-c2cn3cc(Cc4ccc(Cl)cc4)sc3n2)cc1	3.01µM*	.	.	.	.	3.16µM*
O=C(NCCc1ccccc1)c1cnc2ccccc2n1	8.49µM*	?	3.55µM*	1.41µM*	?	.
CC1(C(=O)OCc2cc(=O)n3cc(Br)ccc3n2)CC1(Cl)Cl (stereo not given)	13.5µM*	?	3.16µM*	-27.2%	11.6µM*	?
CC(C)C(=O)Nc1cccc(C(=O)Nc2ccccc2C(=O)O)c1	7.57µM*	?	6.6%	15.9%	-0.9%	-5.7%
FC(F)(F)Oc1ccc(Nc2nc3ccccc3o2)cc1	8.49µM*	?	2.51µM*	?	?	?
CN(C)S(=O)(=O)N1CCN(CC(O)COc2ccc(-c3ccccc3)cc2)CC1 (stereo not given)	-8.4%	20.6µM*	-3.2%	-0.2%	-8.8%	.
CC(OC(=O)c1cc(O)c2ccccc2c1O)C(=O)Nc1ccc(C(N)=O)cc1 (stereo not given)	8.49µM*	14.5%	10.4%	20.7%	9.8%	.
COc1ccccc1CNC(=O)C1CCN(S(=O)(=O)c2c(C)noc2/C=C/c2c(C)cc(C)cc2C)CC1	-0.4%	.	.	.	.	.
COc1ccc(/C=C(\C#N)C(=O)NCc2ccccc2)cc1	?	-2.3%	1.0%	0.3%	-3.5%	.
O=C(COc1ccccc1)Nc1cccc(-c2nc3ccccc3[nH]2)c1	16.9µM*	?	-0.6%	-1.3%	-1.6%	?
CCN(CC)S(=O)(=O)c1ccc2nc(NC(=O)c3cccs3)sc2c1	15.1µM*	?	23.2%	?	?	?
CCOc1ccc(NC(=O)CSc2oc(-c3ccco3)nc2S(=O)(=O)c2ccc(Cl)cc2)cc1	0.6%	.	.	.	.	16.0%
Cc1cccc(C(=O)Nc2ccc(C)c(OC(=O)c3cccc(C)c3)c2)c1	-14.0%	?	0.8%	11.7%	?	-10.6%
CCCCOc1ccc(CSc2nnc(C)n2N)cc1[N+](=O)[O-]	7.57µM*	?	19.5%	26.3%	13.7%	.
COC(=O)COc1ccc2c(c1)O/C(=C\c1ccco1)C2=O	3.38µM*	8.4%	1.1%	12.6%	0.2%	.
CCOc1ccc(/C=C/c2nc3ccccc3n2S(=O)(=O)c2cccc(Cl)c2)cc1	0.953µM*	.	.	.	.	5.01µM*
SMILES	FLuc modulator	ELG1 repair inh	NPC1 promoter act	Rab9 prom act	ELG1 genotoxic	SMN2 splice up
CCCCSC(=O)Nc1ccccc1	16.9µM*	?	-0.8%	6.9%	?	7.4%
CC1Cc2nc(SCC(=O)N3CCCc4ccccc43)n(C)c(=O)c2S1 (stereo not given)	-0.3%	23.1µM*	-2.6%	-6.1%	-5.0%	-32.4%
C=CCN1C(=O)C(CC(=O)O)S/C1=N/N=C/c1ccc(N(CC)CC)cc1 (stereo not given)	21.3µM*	2.1%	3.0%	-1.7%	1.2%	.
Cc1cc(C(=O)CSc2nc(N)cc(=O)[nH]2)c(C)n1CC1CCCO1 (stereo not given)	.	-16.4%	.	.	-3.2%	.
Cc1ccc(NC(=O)N2CCc3ccccc32)cc1C	0.675µM*	?	0.501µM*	0.316µM*	0.651µM*	1.41µM*
CC(=O)Nc1cccc(/C(C)=N/Nc2nc3ccccc3s2)c1	10.7µM*	?	1.7%	?	?	11.2µM*
COc1ccc2c(c1)C(=O)[C@@H](OC(=O)NS(=O)(=O)c1ccc(F)cc1)[C@H](c1ccc(OC)c(Br)c1)O2	.	.	.	.	.	10.1%
N#CCc1c(C#N)c(N)nc(N2CCN(S(=O)(=O)c3ccccc3)CC2)c1C#N	2.8%	9.2µM*	-0.5%	0.0%	0.2%	-1.3%
Cn1ccc(C(=O)OCC(=O)c2ccccc2)n1	26.9µM*	?	10.7%	20.7%	?	.
Cc1ccc(Nc2c(-c3ccccn3)nc3ccc(Br)cn23)cc1	-0.3%	.	.	.	.	5.0%
C/C=C/C(=O)OCC(=O)Nc1ccc(SC(F)F)cc1	16.9µM*	-0.3%	-26.6%	0.8%	1.8%	5.3%
CN(c1ccccc1C(=O)Nc1ccc2c(c1)OCO2)S(C)(=O)=O	-4.7%	-5.9%	-2.5%	-3.0%	0.9%	-3.6%
COc1ccc(C(=O)N2CCC2)cc1S(=O)(=O)NCc1ccc(Cl)cc1	.	11.8%	.	.	1.9%	.
Cc1ccc(S(=O)(=O)NCC(=O)NCC(=O)OC(C(=O)NC(N)=O)C(C)C)cc1C (stereo not given)	-0.2%	-0.9%	-4.0%	-3.0%	-0.5%	.
C=CCOC(=O)C1=C(C)NC(SCC(N)=O)=C(C#N)C1c1cccs1 (stereo not given)	1.5%	-13.0%	0.1%	-4.8%	-2.4%	-6.3%
O=C(O)c1cccc(NC(=O)c2ccccc2NC(=O)c2cccc([N+](=O)[O-])c2)c1	?	0.0%	-0.5%	2.4%	-0.6%	.
CC(C)c1ccc(-c2nc(C(N)=O)c3c(n2)n(-c2ccc4c(c2)OCO4)c(=O)n3C)cc1	0.5%	.	.	.	.	.
Cc1cc(NC(=O)C(C)SCC(=O)OC(C)C(=O)Nc2ccc(F)cc2Cl)no1 (stereo not given)	9.1%	9.5%	-1.5%	-4.4%	-0.1%	.
CCOc1cc(C(=O)Nc2ccc(S(=O)(=O)Nc3cc(OC)nc(OC)n3)cc2)cc(OCC)c1OCC	-2.3%	.	.	.	.	-2.7%
O=C(CN1C(=O)S/C(=C/c2ccc(N3CCOCC3)cc2)C1=O)N1CCOCC1	3.01µM*	?	27.3%	21.7%	?	?
COc1ccc(OC)c(Cc2nnc(CCC(=O)N3CCCCC3c3nccs3)o2)c1 (stereo not given)	23.9µM*	?	?	3.55µM*	?	.
COc1ccc(C(=O)OCC(=O)c2ccc[nH]2)cc1	26.9µM*	?	?	?	?	.
